In the library only some 2.2% were active in any assay of this set; here they are far more common.
MEKK2 WT-MEK5: raises or lowers MEK5 binding to wildtype human MEKK2 PB1 domain. Q9Y2U5. bead flow cytometry, Alexa488-MEK5 binding to MEKK2 WT; actives lie on both sides. binding response (% of control), % at 10 µM. 1.1% of 290,000 active. AID 1531; in the data active = binding response below about 67% or above about 130%
VLA-4 inh: inhibition in a human VLA-4 binding assay; P13612; VLA-4 expressing cells, ligand binding flow cytometry; inhibition, % (about 7 µM as worked out from the volumes in the protocol); 0.2% of 330,000 active; in the data active = inhibition above about 50%
MEKK3 PB1 HTS: modulators (inhibitors or enhancers) of MEK5 binding to human MEKK3 PB1 domain; Q99759; bead-based flow cytometry, Alexa488-MEK5 binding to MEKK3; actives lie on both sides; 0 = blocked by unlabeled MEK5, 100 = vehicle; binding response (% of control), % at 10 µM; 1.4% of 290,000 active; AID 1529;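 active = binding response more than 3 SD above or below the average of its plate-row segment, actives on both sides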;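 note: Alexa488 bead fluorescence after subtracting the streptavidin-only scavenger bead signal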
MEKK2mut PB1 HTS: signal of MEK5 binding to mutant human MEKK2 PB1 domain; bead flow cytometry, Alexa488-MEK5 binding to MEKK2 mutant; percent response, % at 10 µM; 0.35% of 290,000 active; AID 1530; in the data active = percent response above about 24%, passing the limit was not always enough
* = called active by the depositor; i = inactive; · = no result given; [ ] = dose if it differs, or a comment.

SMILES	MEKK2 WT-MEK5	VLA-4 inh	MEKK3 PB1 HTS	MEKK2mut PB1 HTS
COc1cc(C2CC(=O)Oc3c(C(CCN4CCOCC4)c4ccc(N(C)C)cc4)c(OC)cc(OC)c32)cc(OC)c1OC (configuration not stated)	106.0	3.8	104.0	4.0
CCN(CC)c1ccc2c(Cl)c(Br)c(=O)oc2c1	-27.0*	·	90.0	-2.0
Cc1c(Cl)cccc1-n1c(SCC(=O)N2CCC(C(=O)O)CC2)nc2ccccc2c1=O	103.0	0.1	104.0	0.0
CC12CN3CC(C)(CN(C1)C3c1ccc3c(c1)OCO3)C2O (configuration not stated)	76.0	3.0	67.0	-32.0
O=C(CN1CCN(c2ccc(O)cc2)CC1)Nc1cc([N+](=O)[O-])ccc1Cl	15.0*	18.5	96.0	19.0
O=C(COC(=O)c1ncc(Cl)c(Cl)c1Cl)NCCc1ccccc1	·	-5.2	·	·
CC1Sc2ccc(S(=O)(=O)N3CCC(C(=O)N4CCN(C)CC4)CC3)cc2NC1=O (configuration not stated)	102.0	1.1	100.0	-1.0
CC[C@H](C)[C@@H](NC(=O)O[C@@H]1C(=O)c2cc(Br)ccc2O[C@H]1c1ccc2c(c1)OCO2)C(=O)OC	95.0	·	78.0*[inhibitor]	-4.0
COc1ccc(C(CNC(=O)c2oc3cc(C)c(Cl)cc3c2C)N2CCCCC2)cc1 (configuration not stated)	169.0*	7.2	108.0	37.0*
CC1CCCN(CCCNC(=O)c2cc3c(Cl)nc4ccccc4c3s2)C1 (configuration not stated)	189.0*	-0.7	106.0	54.0*
O=S(=O)(c1ccccc1)c1nnn2c1nc(NC1CCN(Cc3ccccc3)CC1)c1ccccc12	146.0*	-13.7	102.0	32.0*
CN(C)c1ccc(/C=C/C(=O)c2cc(Cl)ccc2O)cc1	-1.0*	i	90.0	-10.0
CCOc1ccc(NCc2cccn2-c2nnc(N3CCC(C(=O)NCCCN4C(C)CCCC4C)CC3)s2)cc1 (configuration not stated)	152.0*	10.2	107.0	25.0*
CCN(CC)CCCNC(=O)c1cc2c(=O)n(CC)c3ccccc3c2s1	111.0	0.0	100.0	7.0
O=C1CCCN1S(=O)(=O)c1ccc(F)cc1	126.0	-1.1	114.0	17.0
Cc1ccc(NC(=O)OCc2cccs2)cc1	98.0	56.7*	100.0	0.0
CCN(CC)c1ccc(S(=O)(=O)N2CCCCC2)cc1NC(=O)CN1C(=O)NC2(CCCC2)C1=O	·	2.3	·	·
CCCC(=O)Nc1c2c(nn1-c1ccc([N+](=O)[O-])cc1)CS(=O)(=O)C2	99.0	4.2	97.0	0.0
CCC(C)(C)NC(=O)C1CCN(S(=O)(=O)c2cccs2)CC1	296.0*	·	93.0	81.0*
CCOC(=O)c1c(N)sc2c1CCC(C)C2 (configuration not stated)	103.0	8.9	103.0	4.0
C(=N\Nc1nc2ccccc2[nH]1)/c1c[nH]c2ccccc12	155.0*	10.3	105.0	11.0
CCN1CCN(c2cc(N3CCN(C(=O)c4ccco4)CC3)c3c4c(onc24)-c2ccccc2C3=O)CC1	86.0	-375.2	78.0*[inhibitor]	-1.0
Cc1cc(Nc2ccc(Cl)cc2)nc(NCc2ccccc2)n1	159.0*	8.9	110.0	12.0
Cc1onc(C(=O)Nc2ccccc2C(F)(F)F)c1[N+](=O)[O-]	0.0*[inhibitor]	0.2	1.0*[inhibitor]	-21.0
CC(C)Nc1ccc(Nc2ccnc3cc4ccccc4cc23)cc1	208.0*	32.7	109.0	80.0*
SMILES	MEKK2 WT-MEK5	VLA-4 inh	MEKK3 PB1 HTS	MEKK2mut PB1 HTS
COc1cc2ccccc2cc1C(=O)N(CCN(C)C)c1nc2c(OC)ccc(OC)c2s1	147.0*	9.4	104.0	24.0*
COCCNC(=O)C(=O)NCC1OCCN1S(=O)(=O)c1cccs1 (configuration not stated)	98.0	15.3	92.0	-13.0
CCC1CCCCN1CCCNC(=O)CS(=O)(=O)Cc1nc(-c2cccc(OC)c2)oc1C (configuration not stated)	140.0*	8.2	109.0	17.0
COc1ccc(OC)c2sc(N(CCN(C)C)C(=O)c3ccc4ccccc4c3)nc12	134.0	6.3	105.0	11.0
Cc1cc(C)c(NC(=O)C2CCCN2CCOC(=O)c2cccc([N+](=O)[O-])c2)c(C)c1 (configuration not stated)	100.0	30.6	120.0	0.0
C=CCn1c(SCC(=O)Nc2ccc(F)cc2)nc2ccccc2c1=O	105.0	0.9	105.0	17.0
CN(c1ccccc1)S(=O)(=O)c1cc(Cl)ccc1Cl	108.0	51.3*	107.0	-1.0
Oc1ccccc1-c1nc2c3ccccc3c3ccccc3c2[nH]1	-12.0*	1.1	107.0	27.0
COc1cccc(NC2c3ccccc3C(=O)N2Cc2ccccc2Cl)c1 (configuration not stated)	92.0	-1.5	95.0	-4.0
CN(CC1CCCN(CCc2cccc(C(F)(F)F)c2)C1)C(=O)c1cc2ccccc2o1 (configuration not stated)	131.0	·	103.0	24.0*
CC(C)CN(C(=O)c1ccc(S(=O)(=O)N2CCCC2)cc1)C1CCS(=O)(=O)C1 (configuration not stated)	·	11.4	·	·
O=C(CN1C(=O)c2ccccc2S1(=O)=O)NCc1ccc(F)cc1	94.0	-4.5	72.0*[inhibitor]	-6.0
O=C(Nc1cccc(-n2cccn2)c1)C1CCCN(Cc2cc3ccccc3[nH]2)C1 (configuration not stated)	139.0*	·	104.0	24.0*
COc1ccccc1NCC(O)COc1ccc(C(C)(C)C)cc1 (configuration not stated)	107.0	-0.5	108.0	3.0
CCn1nc(C)c(CN2CCC(C(=O)Nc3cccc(-c4cccc(F)c4)c3)CC2)c1C	136.0*	6.9	106.0	25.0*
CCOc1ccc(-c2cnc(N)n2C)cc1	104.0	19.2	88.0	-28.0
O=C(CSc1ccc(-c2ccco2)nn1)Nc1ccccc1	100.0	14.3	109.0	-2.0
CCOc1ccc(NC(=O)CCC(=O)NNC(=O)COc2ccc(C)cc2Br)cc1	101.0	-7.0	102.0	5.0
O=C(O)CCNc1cc(N2CCN(C(=O)c3ccco3)CC2)c2noc3c2c1C(=O)c1ccccc1-3	48.0*[inhibitor]	-9.2	63.0*[inhibitor]	-17.0
COc1ccc(Nc2nc(N)c([N+](=O)[O-])c(N3CCCC3)n2)cc1	108.0	0.1	109.0	6.0
CCN(CC)CCNC(=O)c1ccc(NC(=O)Nc2cccc3ccccc23)cc1	140.0*	5.6	101.0	30.0*
CNc1nc(Cl)c(SC)c(NCc2ccc(F)cc2)n1	101.0	-4.4	101.0	6.0
CC1(C)OC(=O)C(=Cc2ccc(-c3ccc(S(N)(=O)=O)cc3)o2)C(=O)O1	2.0*[inhibitor]	13.4	2.0*[inhibitor]	-42.0
CCC(=O)Nc1nc(-c2ccc3c(c2)CC(C)N3S(C)(=O)=O)cs1 (configuration not stated)	-1.0*	-6.8	99.0	5.0
O=C(Nc1ccccc1N1CCCCC1)c1ccc(-c2ccc(Cl)cc2)o1	106.0	-1.1	141.0*	0.0
Cc1cc(NC(=O)c2ccc(C)c(C)c2)no1	106.0	9.7	106.0	4.0
Cc1cc(NS(=O)(=O)c2ccc(Nc3nc(-c4sc(C)nc4C)cs3)cc2)no1	-2.0*[inhibitor]	·	-1.0*[inhibitor]	-22.0
